Results published in ChEMBL document CHEMBL3988442, “University of Dundee, Small-Polar-MMV Screening Library” (2021).
Screen size: about 69,000 compounds; about 950 (1.4%) showed an effect of 50% or more. The sample as a whole holds a higher share of strong results than the screen did.

The molecules below were run on Mycobacterium tuberculosis (assay: Cornell M. t heat shock assay; further: in the data most compounds retested in dose-response had high values).
Format: functional, organism-based
Design: dose or concentration left out as unconfirmed

Row | SMILES | Percent Effect [%]
1 | COc1ccc(C(=O)N2Cc3cc(C)ccc3OCC2CN(C)C)cc1.Cl (stereo not drawn) | -9.159
2 | O=C(O)C(F)(F)F.O=C1COC2(CCN(C(=O)c3ccco3)CC2)CN1Cc1cccnc1 | -2.228
3 | Cc1nnc2n1CCN(Cc1ncc(-c3ccccc3)o1)C2 | -5.111
4 | CCOCC1CC2(CCN(C(=O)c3ncccn3)CC2)CO1 (stereo not drawn) | -17.44
5 | CC(C)N1CCO[C@H]2CN(C(=O)c3ccccn3)C[C@H]21.O=C(O)C(F)(F)F.O=C(O)C(F)(F)F | -26.06
6 | Cc1nc(NCc2noc(C3CCCO3)n2)c2ccsc2n1 (stereo not drawn) | 12.93
7 | CC(C)c1cc(NC(=O)CN2CCCC2Cn2cccn2)on1 (stereo not drawn) | -10.53
8 | COCCN1Cc2nccn2CC(COCc2csc(C)n2)C1.O=C(O)C(F)(F)F.O=C(O)C(F)(F)F (stereo not drawn) | 2.482
9 | O=C(N1CCCC1)N1CCO[C@H]2[C@@H](Oc3ccccn3)CC[C@@H]21.O=C(O)C(F)(F)F | 0.1764
10 | CCCn1cc(-c2cc(-c3cc(CC)n[nH]3)c(C#N)c(N)n2)c(C)n1 | 41.25
11 | O=C(O)C(F)(F)F.O=C(O)C(F)(F)F.c1ccc(N2CCC3(COCCN(c4ncccn4)C3)C2)nc1 (stereo not drawn) | 3.163
12 | CN(C)c1nc(N)nc(CN2CCCC(c3ccccc3)CC2)n1 (stereo not drawn) | -13.13
13 | O=C(O)CC(O)(CC(=O)O)C(=O)O.O[C@@]1(c2ccccn2)CC[C@H]2CN(Cc3ccccn3)C[C@H]21 | 3.038
14 | CC(=O)Nc1nc(C(=O)NCc2ccc(N3CCCC3)nc2)cs1 | -13.06
15 | O=C(c1cc[nH]n1)N1CCc2ncnc(NCc3ccccn3)c2CC1 | -1.441
16 | CC(C)CNC(=O)N1CC[C@@H]2CN(Cc3cccnc3)S(=O)(=O)[C@@H]2CC1.O=C(O)C(F)(F)F | 36.35
17 | CC(=O)Nc1nc(CN2CCCC2Cn2cccn2)cs1 (stereo not drawn) | -5.465
18 | Cn1nc(C(=O)N2CCOCC2)cc1C(=O)Nc1ccc(Cl)cc1Cl | 13.26
19 | Cl.O=c1c2sccc2nc2n1CCN(Cc1ccsc1)CC2 | -19.75
20 | Cn1cc(CNC2CCCOc3c(Cl)cccc32)cn1 (stereo not drawn) | 12.93
21 | c1cnc(-c2nc(CNCCn3cccn3)cs2)nc1 | -0.9429
22 | Cn1cc(-c2ncnc3c2CCN(CC2CCOC2)CC3)cn1.O=C(O)C(F)(F)F (stereo not drawn) | 17.32

Row | SMILES | Percent Effect [%]
23 | Cc1cnc(CN(C)C2CCN(CC(=O)Nc3nncs3)C2)o1.O=C(O)C(F)(F)F (stereo not drawn) | -4.89
24 | CN(C)CCOCC1CN(Cc2cccc(F)c2)Cc2nccn2C1.O=C(O)C(F)(F)F.O=C(O)C(F)(F)F (stereo not drawn) | -23.51
25 | Cc1ccc(CN(Cc2ncc[nH]2)C2CC(C)(C)NC(C)(C)C2)o1.O=C(O)CC(O)(CC(=O)O)C(=O)O | 28.54
26 | COc1ccc(CN2CC[C@H]3O[C@@H](C(=O)NCC4CC4)CC[C@H]32)cc1.O=C(O)C(F)(F)F | -25.68
27 | Cc1cc2nc(C(C)C)cc(NCCc3ccncc3)n2n1 | 5.483
28 | Cc1cc(C)n(CC2CCCN2CC(=O)Nc2cc(C(C)C)no2)n1 (stereo not drawn) | 66.41
29 | Cc1nc(C2CCNC2)nc2c1CCC(=O)N2C.Cl (stereo not drawn) | 7.271
30 | Cc1nc(Nc2cnccn2)cc(C2CCCN2)n1.Cl (stereo not drawn) | -30.38
31 | CNCCCNc1nc(C2CCCC2)nc2c1cnn2C | -14.72
32 | O=C(N1CCCC1)C12CC(CN1Cc1nccs1)C2 | 42.03
33 | CCN1CCc2c(sc3c2C(=O)NC(/C=C/c2ccco2)N3)C1 (stereo not drawn) | -25.76
34 | Cc1nc2sccn2c1CN(CCCN(C)C)Cc1ccccn1.O=C(O)CC(O)(CC(=O)O)C(=O)O | -0.915
35 | CCN(CC)S(=O)(=O)N1CCc2nc(C3CCNCC3)ncc2C1.Cl | -7.475
36 | CSc1ccc(C(=O)N2CC(=O)N(Cc3cccs3)CC(O)C2)cc1 (stereo not drawn) | 29.81
37 | COCCn1cncc1CN1CCC(C(C)=O)(c2ccccc2)CC1 | -3.844
38 | CCCc1cc(=O)n(CC(N)=O)c(-n2nc(C)cc2C)n1 | 28.09
39 | COc1ccc(CNC(Cc2ccsc2)c2ccc(C)cn2)cc1OC.Cl (stereo not drawn) | 97.07
40 | COCCN(CC1CC1)c1nc(CCN)nc2sc(C)c(C)c12 | 9.263
41 | Cn1ccc(C(=O)N2CCOC3(COCCN(CC4CC4)C3)C2)n1.O=C(O)C(F)(F)F (stereo not drawn) | 32.82
42 | Cc1cccc2nc(CN3CCCC3Cn3cccn3)cn12 (stereo not drawn) | 71.56
43 | CN(C)c1nc(N)nc(CN2CCCC2c2ccsc2)n1 (stereo not drawn) | 64.16
44 | Cl.Cl.c1ccc2c(c1)C(NC1CCCC1)CC21CCNCC1 (stereo not drawn) | -6.748

Row | SMILES | Percent Effect [%]
45 | Cc1cc(NC(C)c2csc(C)n2)n2nc(C)c(C)c2n1 (stereo not drawn) | 26.88
46 | O=C(c1ccc[nH]1)N1CCCn2c(CN3CCCCC3)nnc2C1 | 16.28
47 | Cl.O=C(C1CCCC1)N1C[C@@H](c2ccsc2)[C@@H]2CN(C3CCCC3)CC[C@@H]21 | 3.962
48 | Cn1c(CCNc2nccnc2C#N)nc2cc(Cl)ccc21 | -3.646
49 | Cl.c1csc(-c2noc(C3CNC3)n2)c1 | 3.28
50 | O=C(Nc1cccc(F)c1)C1CCCN1c1nccs1 (stereo not drawn) | 8.306
51 | O=C1CCNc2ncc(-c3cccc(Cl)c3)cc2CN1C1CC1 | 61.09
52 | Cc1ccc(CN2CCn3c(CN(C)C(C)C)cnc3C2)s1.O=C(O)C(F)(F)F.O=C(O)C(F)(F)F | -14.26
53 | Cc1ccc(CN2Cc3ccccc3O[C@]3(CC[C@H](CO)CC3)C2)s1.Cl | -7.456
54 | CN1CCCC(c2n[nH]c3ncccc23)C1 (stereo not drawn) | -10.45
55 | Cc1cnn(CC2CCCN2CC(=O)Nc2nc(C)cs2)c1 (stereo not drawn) | 100.4
56 | Cc1cnn(CC2CN(CCCS(C)(=O)=O)CCO2)c1 (stereo not drawn) | 7.266
57 | C=C/C=c1\c(=C/C)oc2c(NCc3ccccc3)nc(CC)nc12 | 75.04
58 | COC(C(=O)NCc1c(C)nc2cc(=O)[nH]n2c1C)c1ccccc1 (stereo not drawn) | 5.148
59 | CCOCc1cnc2n1CCN(C(=O)c1cccc3c1OCCO3)C2C (stereo not drawn) | 51.66
60 | Cn1ccc(C(=O)Nc2nccn2Cc2ccccc2Cl)cc1=O | 54.71
61 | Cc1cccc(CN2C[C@@H]3COC[C@]3(COCC(=O)N(C)C)C2)n1.O=C(O)C(F)(F)F.O=C(O)C(F)(F)F | -9.127
62 | O[C@@H]1CN(Cc2cccnc2)C[C@H]1Oc1ccccc1 | -6.962
63 | COCCN(Cc1cc(O)nc2ccccc12)C(=O)NC(C)C | 104.4
64 | CCCn1ncc(-c2ccnc(NC3CCCc4ccccc43)n2)c1C (stereo not drawn) | 27.79
65 | COc1c(C2CCCN2CC(=O)Nc2nccs2)c(C)nn1C (stereo not drawn) | 8.304
66 | CCOC(=O)N1CC(=O)N(CCc2ccccc2)CC(O)C1 (stereo not drawn) | 15.03

Row | SMILES | Percent Effect [%]
67 | CCc1nc2ccccc2c(=O)n1CC1(O)CCNCC1.Cl | -1.704
68 | O=C(O)C(F)(F)F.O=C1[C@H]2CN(CC3CC3)C[C@H]2CN1c1ccsc1 | 20.81
69 | Clc1ccc(C2(CNC3=NCCN3)CCCC2)cc1.I | 20.92
70 | COCC1c2c(cnn2CC2CC2)CCN1Cc1ccsc1.O=C(O)C(F)(F)F.O=C(O)C(F)(F)F (stereo not drawn) | -18.97
71 | CC(C)C(=O)N1CC[C@H]2N(C)CC[C@@]2(C(=O)N2CCCC2)CC1.O=C(O)C(F)(F)F | 7.304
72 | Cc1cccc(=O)n1CCCNc1nc(N(C)C)nc2c1CCNC2 | 44.77
73 | Cn1cnc(S(=O)(=O)N2CC3(CCN(Cc4ccncc4)C3)C2)c1.O=C(O)C(F)(F)F.O=C(O)C(F)(F)F.O=C(O)C(F)(F)F | 36.02
74 | CCn1ccnc1CN1CCN(CCC(=O)NC2CCCCC2)CC1 | 24.85
75 | CC(C)c1nn(C)c(N(C)C)c1CNCc1ccccc1CO.Cl | 37.79
76 | O=C(COCCc1ccccc1)N1CCCC(n2cccn2)C1 (stereo not drawn) | 11.3
77 | Cl.NC1CCc2nc(-c3ccncc3)nc(Nc3cccc(F)c3)c2C1 (stereo not drawn) | 82.22
78 | O=C(O)C(F)(F)F.O=C(c1cccc(O)c1)N1CCC2(CCN2c2ncccn2)C1 (stereo not drawn) | 1.113
79 | O=C(NCCc1cccc(F)c1)C1(n2cnnn2)CCCCC1 | 90.07
80 | COCCNC(=O)[C@H]1CO[C@H]2CCN(Cc3cccs3)C[C@H]2C1 | 78.89
81 | CCN1Cc2cc(F)ccc2N(C(C)=O)CCC1=O | 51.48
82 | CS(=O)(=O)CCC(=O)Nc1nccn1Cc1ccccc1Cl | 51.39
83 | CC[C@@H]1N(Cc2ccc(C)o2)CCC[C@]12CCC(=O)N2CCOC.O=C(O)C(F)(F)F | -28.97
84 | CCc1cc(=O)n(CC(=O)NCC2CCCO2)c(-c2cccc(F)c2)n1 (stereo not drawn) | 19.5
85 | Cn1c(C2CC2)nc2c1CCN(Cc1nc(-c3ccsc3)no1)C2 | 13.01
86 | CC(C)c1cc2c(s1)NC(c1ccccc1)NC2=O (stereo not drawn) | 16.99
87 | Cc1ccccc1N1CCN(c2nc(N(C)C)nc3c2CCNC3)CC1 | 99.74
88 | CCC1(O)CCCN(c2ncnc3c2c(C)nn3C)C1 (stereo not drawn) | 10.34
